{"source": "PubChem BioAssay (NCATS)", "note": "Results filed as inconclusive are left out. Entries that show only a call come without a potency. Calls of active or inactive are those of the source. Calls follow the shape of the dose curve; as a rule, active = well fitted inhibition curve with a large enough effect; inconclusive = small, poorly fitted or top-dose-only effect; inactive = flat fitted curve, though single readings scatter.", "data": [{"target": "Glutathione peroxidase 1 (Homo sapiens) (UniProt P07203)", "sequence (P07203 whole entry, looked up)": "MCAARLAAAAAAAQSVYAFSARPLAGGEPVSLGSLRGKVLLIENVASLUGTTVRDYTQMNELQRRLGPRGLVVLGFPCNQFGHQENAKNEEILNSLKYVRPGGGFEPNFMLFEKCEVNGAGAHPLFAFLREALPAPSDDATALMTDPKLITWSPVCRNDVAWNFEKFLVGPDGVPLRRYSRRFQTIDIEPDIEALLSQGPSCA", "assay": "Primary qHTS Assay for Inhibitors of Recombinant Selenoprotein Glutathione Peroxidase 1 (GPX1) (AID 1845191); also: nearly all actives have a fitted effect of over 65% in size", "conditions": "recombinant GPX1, GR-coupled NADPH fluorescence, 15 min; series mostly up to 48.8 µM", "how_it_was_run": "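GPX1 10 nM, GR 100 nM, GSH 1 mM, NADPH 0.5 mM, CHP 0.5 mM (final). 30-min cpd preincubation, RT. Ex340/Em450 read t=0, t=15 min.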", "values": [{"molecule": "CC(C)CC(=O)O[C@@H]1OC=C(CO[C@@H]2O[C@H](CO)[C@@H](O)[C@H](O)[C@H]2O)[C@H]2[C@@H]3O[C@H]3[C@@](O)(CO)[C@@H]12", "Potency": "inactive"}, {"molecule": "C/C=C/C=C/C=C/C(=O)OC1C=C(C=O)C(O)(C(=O)O)C2(C)CCCC(C)(C)C12", "note": "(stereo not drawn)", "Potency": "inactive"}, {"molecule": "CC(CCC1(O)OC2CC3C4CCC5CC(O[C@@H]6O[C@H](CO)[C@@H](O)[C@H](O)[C@H]6O[C@@H]6O[C@@H](C)[C@H](O)[C@@H](O)[C@H]6O)C(O)CC5(C)C4CCC3(C)C2C1C)CO[C@@H]1O[C@H](CO)[C@@H](O)[C@H](O)[C@H]1O", "note": "(stereo partly drawn)", "Potency": "inactive"}, {"molecule": "Cc1nc(Nc2n[nH]c3c2CN(C(=O)NC(CN(C)C)c2ccccc2)C3(C)C)c2sccc2n1", "note": "(stereo not drawn)", "Potency": "inactive"}, {"molecule": "CC(=O)OCC1(O)CCC2C(COC3OC(CO)C(O)C(O)C3OC(=O)/C=C/c3ccc(O)cc3)=COC(OC(=O)CC(C)C)C21", "note": "(stereo not drawn)", "Potency": "inactive"}, {"molecule": "CC1=CC(=O)[C@H]2C(C)(C)CCC[C@]2(C)[C@@]1(O)CO", "Potency": "inactive"}, {"molecule": "CC1CCC2C(C)(C)[C@@H](O)CC[C@]2(C)C12Cc1c(O)cc3c(c1O2)CN(C(CCC(=O)O)C(=O)O)C3=O", "note": "(stereo partly drawn)", "Potency": "inactive"}, {"molecule": "CCCC(=O)NCCc1csc(-c2ccc(Cl)cc2)n1", "Potency": "inactive"}, {"molecule": "C[C@@H]1CCC/C=C/[C@H]2CC(=O)C[C@@H]2[C@@H](O)/C=C/C(=O)O1", "Potency": "inactive"}, {"molecule": "CC1(C)CCC2(C(=O)OC3OCC(O)C(O)C3O)CCC3(C)C(=CCC4C5(C)CC(O)C(OC6OC(COC7OCC(O)C(O)C7O)C(O)C(O)C6O)C(C)(C)C5CCC43C)C2C1", "note": "(stereo not drawn)", "Potency": "inactive"}, {"molecule": "CC(C)=CC/C=C(\\C)[C@H]1CC[C@]2(C)[C@@H]1[C@H](O)C[C@@H]1[C@@]3(C)CC[C@H](O)C(C)(C)[C@@H]3[C@@H](O[C@@H]3O[C@H](CO)[C@@H](O)[C@H](O)[C@H]3O)C[C@]12C", "Potency": "inactive"}, {"molecule": "CC1OC(OC2C(O)C(OC3CCC4(C)C(CCC5(C)C4CC=C4C6CC(C)(COC7OC(CO)C(O)C(O)C7O)CC(O)C6(C)CCC45C)C3(C)C)OC(C(=O)O)C2O)C(O)C(O)C1OC1OCC(O)C(O)C1O", "note": "(stereo not drawn)", "Potency": "inactive"}, {"molecule": "C=C1C(=O)OC2C1CCC(=C)C1CC(OC(C)=O)C(=C)C12", "note": "(stereo not drawn)", "Potency": "inactive"}, {"molecule": "CC1=C(C(=O)O)/C(=C/CO[C@@H]2O[C@H](COC(=O)/C=C/c3ccc(O)cc3)[C@@H](O)[C@H](O)[C@H]2O)C(O)C1", "note": "(stereo partly drawn)", "Potency": "inactive"}, {"molecule": "Cc1nc(C)c(-c2ccc(C3CCC(CC(=O)O)CC3)cc2)nc1C(N)=O", "note": "(stereo not drawn)", "Potency": "inactive"}, {"molecule": "Cn1cc(S(=O)(=O)c2ccc(Cl)cc2)c2cccc(N3CCNCC3)c21", "Potency": "inactive"}, {"molecule": "CC(C)=CCC/C(C)=C/CO[C@@H]1O[C@H](CO)[C@@H](O)[C@H](O)[C@H]1O", "Potency": "inactive"}, {"molecule": "CNC(=O)c1ccccc1Nc1cc(Nc2ccc(N3CCOCC3)cc2OC)ncc1C(F)(F)F", "Potency": "inactive"}, {"molecule": "O=C(c1cc2c(cc1F)OC(c1ccc(F)cc1)(c1ccc(Cl)cc1Cl)O2)N1CCOCC1", "note": "(stereo not drawn)", "Potency": "inactive"}, {"molecule": "COC(=O)/C=C/C12COC(C)(C)C1C(O)C(OC(C)=O)C1(C)C2CCC2(C)C(c3ccoc3)OC(=O)C3OC321", "note": "(stereo not drawn)", "Potency": "inactive"}, {"molecule": "CC(C)(C)NC(=O)[C@@H](c1cccnc1)N(C(=O)c1ccco1)c1ccc(C(C)(C)C)cc1", "Potency": "inactive"}, {"molecule": "C=C(CCC1=C(C)[C@H]2[C@H](CC3[C@@H]4CC=C5C[C@@H](O)C[C@@H](O)[C@]5(C)C4[C@H](O)C[C@@]32C)O1)CO[C@@H]1O[C@H](CO)[C@@H](O)[C@H](O)[C@H]1O", "note": "(stereo partly drawn)", "Potency": "inactive"}, {"molecule": "CC1CCC2(C=O)C(CO)=CCCC2C1(C)CC(=O)O", "note": "(stereo not drawn)", "Potency": "inactive"}, {"molecule": "CC1CCC23COC(=O)C2=CC(O)CC3C1(C)CCC1=CC(O)OC1=O", "note": "(stereo not drawn)", "Potency": "inactive"}, {"molecule": "CC(=O)N1CCN(C(=O)Cc2ccc(Nc3ncc(F)c(Nc4ccc(C(=O)Nc5ccccc5Cl)cc4)n3)cc2)CC1", "Potency": "inactive"}, {"molecule": "CCC(C)C(=O)O[C@H]1CCC=C2C=C[C@H](C)[C@H](CC[C@@H](O)C[C@@H](O)CC(=O)O)[C@H]21", "note": "(stereo partly drawn)", "Potency": "inactive"}, {"molecule": "Cc1cc2c(c(=O)[nH]1)OC(C(O)CC(C)C)O2", "note": "(stereo not drawn)", "Potency": "inactive"}, {"molecule": "O=C(O)c1cc(I)ccc1NC(=O)[C@H](Cc1ccccc1)NCc1ccccc1", "Potency": "inactive"}, {"molecule": "CC(C)C(NC(=O)c1ccc2ccccc2n1)C(=O)NC(CC(=O)O)C(=O)COc1c(F)cccc1F", "note": "(stereo not drawn)", "Potency": "inactive"}, {"molecule": "CC/C=C\\CC1C(=O)C=CC1(CCCCCCCC(=O)O)OC(C)=O", "note": "(stereo not drawn)", "Potency": "inactive"}, {"molecule": "CCC(O)C(C)C1CCC(C(C)C(=O)O)O1", "note": "(stereo not drawn)", "Potency": "inactive"}, {"molecule": "C=C1CCC2C(C)(C)C(O)CCC2(C)C1CCC(C)CCO", "note": "(stereo not drawn)", "Potency": "inactive"}, {"molecule": "COc1c(/C=C/C(C)(C)O)ccc2c1C(=O)OCc1cc(C)cc(O)c1O2", "Potency": "inactive"}, {"molecule": "CC(=O)OC1/C(C)=C/C(=O)C(OC(C)=O)C(C)(C)/C=C/C(C)C(=O)C2(OC(C)=O)CC(C)C(OC(=O)c3ccccc3)C12", "note": "(stereo not drawn)", "Potency": "inactive"}, {"molecule": "CCOCCOC(=O)/C=C/c1ccc(OC)cc1", "Potency": "inactive"}, {"molecule": "CC1=CC(=O)C2C(C)(C)CCC[C@]2(C)[C@H]1CO", "note": "(stereo partly drawn)", "Potency": "inactive"}, {"molecule": "CC[C@]1(O)CC2CN(CCc3c([nH]c4ccccc34)[C@@](C(=O)OC)(c3cc4c(cc3OC)N(C)[C@H]3[C@@](O)(C(=O)OC)[C@H](OC(C)=O)[C@]5(CC)C=CCN6CC[C@]43[C@@H]65)C2)C1", "note": "(stereo partly drawn)", "Potency": "inactive"}, {"molecule": "CO[C@H]1/C=C/C=C/C=C/C[C@H](OC(=O)[C@@H](C)NC(=O)C2CCCCC2)[C@H](C)[C@@H](O)/C(C)=C/CCc2cc(O)cc(c2)NC(=O)C1", "Potency": "inactive"}]}]}
